Reference: ChEMBL document CHEMBL4513146, “CO-ADD screening of Karazin Kharkiv National University (Ukraine) compounds”
Entries with a potency or affinity are not part of this list.

What was measured:
Klebsiella pneumoniae = settings: Concentration 32 ug.mL-1;; ASSAY_TEST Inhibition of Bacterial Growth; detection method Absorption (OD600); MEDIA CAMHB; plate type 384well; NBS; CORNING #3640; time 18 hr
Candida albicans = settings: Concentration 32 ug.mL-1; ASSAY_TEST Inhibition of Fungal Growth; detection method Absorption (OD530)
Cryptococcus neoformans = settings: Concentration 32 ug.mL-1; ASSAY_TEST Inhibition of Fungal Growth; detection method Resazurin; Absorption (OD600-OD570); plate type 384well; NBS; CORNING #3640

| Structure (SMILES) | Inhibition (Klebsiella pneumoniae) | Inhibition (Candida albicans) | Inhibition (Cryptococcus neoformans) |
| --- | --- | --- | --- |
| COc1ccccc1Cn1c(=O)c2sccc2n2c(=O)n(Cc3ccccc3)nc12 | 5.78% | -0.06% | -28.67% |
| CCc1ccc(N(Cc2ccccc2)S(=O)(=O)c2cccn3cnnc23)cc1 | 1.9% | 2.34% | -3.81% |
| Cc1cccc(CN(c2ccccc2)S(=O)(=O)c2cccn3c(C)nnc23)c1 | 4.77% | -0.3% | -6.4% |
| CCCCn1c(=O)c2sccc2n2c(=O)n(CC(=O)N3CCC(Cc4ccccc4)CC3)nc12 | 0.07% | -1.21% | -0.28% |
| CC(C)CCNC(=O)Cn1nc2n(Cc3cccs3)c(=O)c3sccc3n2c1=O | 6.63% | -0.58% | -17.23% |
| Cc1ccccc1Oc1nccn2c(=O)n(CC(=O)Nc3ccccc3C(F)(F)F)nc12 | 15.23% | -0.33% | -11.87% |
| CCOc1ccccc1NC(=O)Cn1nc2c(SC3CCCCC3)nccn2c1=O | 10.39% | 5.31% | -21.42% |
| CCc1nnc2c(S(=O)(=O)N(Cc3cccc(C)c3)c3ccc(Cl)cc3)cccn12 | 3.49% | 0.59% | -3.81% |
| CCOc1ccc(NC(=O)Cn2nc3c(Sc4cccc(F)c4)nccn3c2=O)cc1 | -0.38% | 0.06% | -4.31% |
| Cc1ccc(CNC(=O)CSc2nnc3c4cc(-c5ccc(C)cc5)nn4ccn23)cc1 | 11.71% | -0.39% | -36.09% |
| Cc1ccc(NC(=O)Cn2nc3ccc(SC4CCCCC4)nn3c2=O)cc1 | -2.92% | 2.85% | -17.59% |
| O=c1c2nnc(SCc3ccccc3Cl)n2ccn1-c1ccc(F)c(F)c1 | 8.56% | 3.72% | -8.25% |
| COc1ccc(OC)c(NC(=O)Cn2nc3c4cc(-c5ccc(F)cc5)nn4ccn3c2=O)c1 | 1.37% | 3.04% | -6.46% |
| CCc1nnc2ccc(S(=O)(=O)N(Cc3ccc(OC)c(F)c3)c3ccccc3)cn12 | -3.43% | -0.62% | -5.32% |
| CCN(C(=O)CSc1nnc2c3cc(-c4ccc(OC)cc4)nn3ccn12)c1ccccc1 | 4.95% | 2.01% | -1.74% |
| CSc1cccc(NC(=O)Cn2nc3c(N4CCCC4)nccn3c2=O)c1 | 1.74% | 3.86% | -5.38% |
| Cc1ccc(Sc2nccn3c(=O)n(CC(=O)Nc4cccc(Cl)c4)nc23)c(C)c1 | 8.68% | 4.74% | -21.78% |
| CCCCNC(=O)Cn1nc2n(Cc3ccco3)c(=O)c3sccc3n2c1=O | 5.33% | 0.44% | -11.54% |
| O=C(Cn1nc2c3c4c(sc3ncn2c1=O)CCCC4)Nc1ccc2c(c1)OCO2 | 4.23% | 4.71% | -14.52% |
| COc1ccc(-c2cc3c4nnc(CCC(=O)NCc5ccc(OC)c(OC)c5)n4ccn3n2)cc1 | 12.53% | 2.24% | -11.61% |
| COc1cccc(-n2ccn3c(SCC(=O)NCc4ccco4)nnc3c2=O)c1 | 16.06% | 4.76% | -13.76% |
| CCOc1ccc(-n2ccn3c(SCC(=O)c4ccccc4)nnc3c2=O)cc1 | 1.87% | 12.91% | -3.51% |
| CCc1nnc2c(S(=O)(=O)N(Cc3cccc(OC)c3)c3ccc(F)cc3)cccn12 | -0.6% | 3.42% | -6.42% |
| Cc1nnc2ccc(S(=O)(=O)N(Cc3cc(F)cc(F)c3)c3ccc(F)cc3)cn12 | 7.75% | 0.47% | -6.16% |
| Cc1ccc(C(=O)CSc2nnc3c(=O)n(-c4ccc(F)cc4)ccn23)c(C)c1 | 5.21% | 2.78% | -8.55% |
| CCc1ccccc1NC(=O)CSc1nnc2ccc(C(=O)Nc3cccc(F)c3)cn12 | 6.52% | 8.2% | -4.61% |
| O=C(CCc1nnc2c3cc(-c4ccc(F)cc4)nn3ccn12)NCc1ccccc1Cl | 1.44% | 9.78% | -27.21% |
| Cc1ccccc1Oc1nc2ccccc2n2c(=O)n(CC(=O)Nc3cccc(C(F)(F)F)c3)nc12 | 12.65% | 1.53% | -23.54% |
| CC(C)CCn1c(=O)c2sccc2n2c(=O)n(CCOc3ccccc3)nc12 | 15.26% | 12.41% | -11.28% |
